From PubChem BioAssay AID1159580 (chemical genetic matrix, 2015)
“And” between values parts separate entries of the source, which are not always exact repeats. Equal values may be shown once. Out of some 5,500 compounds screened, about 2,000 (36%) were called active. About 18% were inconclusive and are not listed. No stated cut-off is given here; in the data, active means normalized growth mostly below about 0.91 (no sharp cut-off); inconclusive means no clear call, values can overlap the other calls; inactive means mostly above about 0.92. This is one part of the list.

Assay: chemical genetic growth profiling, strain panel (AID 1159580);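 further: tested at 20 µM; growth read once vehicle control cultures reached saturation at 30 °C; 1 = growth at the plate median or of vehicle wells; lower values mean less growth of the strain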
Conditions: growth OD

Measured: normalized growth

CC(C(=O)O)c1cccc(Oc2ccccc2)c1 (configuration not stated)
inactive: S. cerevisiae deletion strains, locus YAL013W, strain DEP1, hits give low values 0.963 | S. cerevisiae deletion strains, locus YBR021W, strain FUR4, hits give low values 0.983 | S. cerevisiae deletion strains, locus YBR229C, strain ROT2, hits give low values 0.94 | S. cerevisiae deletion strains, locus YCL029C, strain bik1, hits give low values 0.98 | S. cerevisiae deletion strains, locus YDL035C, strain GPR1, hits give low values 0.983 | S. cerevisiae deletion strains, locus YDL074C, strain BRE1, hits give low values 0.997 | S. cerevisiae deletion strains, locus YDL101C, strain DUN1, hits give low values 0.96 | S. cerevisiae deletion strains, locus YDL134C, strain PPH21, hits give low values 0.976 | S. cerevisiae deletion strains, locus YDL185W, strain tfp1, hits give low values 0.948 | S. cerevisiae deletion strains, locus YDL192W, strain arf1, hits give low values 0.973 | S. cerevisiae deletion strains, locus YDR101C, strain arx1, hits give low values 0.984 | S. cerevisiae deletion strains, locus YDR150W, strain NUM1, hits give low values 0.947 | S. cerevisiae deletion strains, locus YDR162C, strain NBP2, hits give low values 0.969 | S. cerevisiae deletion strains, locus YDR318W, strain mcm21, hits give low values 0.988 | S. cerevisiae deletion strains, locus YDR388W, hits give low values 0.978 | S. cerevisiae deletion strains, locus YDR502C, strain sam2, hits give low values 0.981 | S. cerevisiae deletion strains, locus YEL061C, strain CIN8, hits give low values 0.973 | S. cerevisiae deletion strains, locus YER110C, hits give low values 0.967 | S. cerevisiae deletion strains, locus YER155C, strain BEM2, hits give low values 0.958 | S. cerevisiae deletion strains, locus YER167W, strain BCK2, hits give low values 0.988 | S. cerevisiae deletion strains, locus YGL078C, strain dbp3, hits give low values 0.959 | S. cerevisiae deletion strains, locus YGL086W, strain mad1, hits give low values 0.98 | S. cerevisiae deletion strains, locus YGL248W, strain PDE1, hits give low values 0.974 | S. cerevisiae deletion strains, locus YGR078C, strain PAC10, hits give low values 0.999 | S. cerevisiae deletion strains, locus YGR135W, strain pre9, hits give low values 0.985 | S. cerevisiae deletion strains, locus YGR229C, strain SMI1, hits give low values 0.974 | S. cerevisiae deletion strains, locus YGR252W, strain gcn5, hits give low values 0.957 | S. cerevisiae deletion strains, locus YHR030C, strain SLT2, hits give low values 0.978 and 0.9 | S. cerevisiae deletion strains, locus YHR079C, strain IRE1 (second series), hits give low values 0.972 | S. cerevisiae deletion strains, locus YHR079C, strain IRE1, hits give low values 0.892 | S. cerevisiae deletion strains, locus YHR094C, strain hxt1, hits give low values 0.965 | S. cerevisiae deletion strains, locus YHR129C, strain ARP1, hits give low values 0.983 | S. cerevisiae deletion strains, locus YHR200W, strain rpn10, hits give low values 0.98 | S. cerevisiae deletion strains, locus YIL066C, strain RNR3, hits give low values 0.964 | S. cerevisiae deletion strains, locus YIL073C, strain SPO22, hits give low values 0.965 | S. cerevisiae deletion strains, locus YIL125W, strain kgd1, hits give low values 0.944 | S. cerevisiae deletion strains, locus YIR030C, strain dcg1, hits give low values 0.962 | S. cerevisiae deletion strains, locus YJL095W, strain BCK1, hits give low values 1.05 and 0.905 | S. cerevisiae deletion strains, locus YJL134W, strain LCB3, hits give low values 0.962 | S. cerevisiae deletion strains, locus YJL168C, strain set2, hits give low values 0.967 | S. cerevisiae deletion strains, locus YJL187C, strain SWE1 (second series), hits give low values 0.983 | S. cerevisiae deletion strains, locus YJR043C, strain POL32, hits give low values 1 | S. cerevisiae deletion strains, locus YJR066W, strain TOR1, hits give low values 0.856 | S. cerevisiae deletion strains, locus YJR075W, strain HOC1, hits give low values 0.998 | S. cerevisiae deletion strains, locus YKL009W, strain mrt4, hits give low values 0.879 | S. cerevisiae deletion strains, locus YKL190W, strain CNB1, hits give low values 0.979 | S. cerevisiae deletion strains, locus YKR001C, strain vps1, hits give low values 0.947 | S. cerevisiae deletion strains, locus YLR039C, strain RIC1, hits give low values 0.842 | S. cerevisiae deletion strains, locus YLR058C, strain SHM2, hits give low values 0.957 | S. cerevisiae deletion strains, locus YLR102C, strain apc9, hits give low values 0.97 | S. cerevisiae deletion strains, locus YLR262C, strain YPT6, hits give low values 0.859 | S. cerevisiae deletion strains, locus YLR268W, strain sec22, hits give low values 1.04 | S. cerevisiae deletion strains, locus YLR330W, strain CHS5, hits give low values 0.956 | S. cerevisiae deletion strains, locus YLR342W, strain FKS1 (second series), hits give low values 0.999 | S. cerevisiae deletion strains, locus YLR371W, strain rom2, hits give low values 0.962 | S. cerevisiae deletion strains, locus YLR418C, strain cdc73, hits give low values 0.99 | S. cerevisiae deletion strains, locus YML016C, strain PPZ1, hits give low values 0.97 | S. cerevisiae deletion strains, locus YML032C, strain rad52, hits give low values 0.987 | S. cerevisiae deletion strains, locus YML124C, strain tub3, hits give low values 0.968 | S. cerevisiae deletion strains, locus YMR078C, strain ctf18, hits give low values 0.953 | S. cerevisiae deletion strains, locus YMR223W, strain ubp8, hits give low values 0.968 | S. cerevisiae deletion strains, locus YMR263W, strain SAP30, hits give low values 0.982 | S. cerevisiae deletion strains, locus YMR307W, strain GAS1, hits give low values 0.953 | S. cerevisiae deletion strains, locus YNL067W, strain RPL9B, hits give low values 1 | S. cerevisiae deletion strains, locus YNL128W, strain TEP1, hits give low values 0.966 | S. cerevisiae deletion strains, locus YNL153C, strain GIM3, hits give low values 0.997 | S. cerevisiae deletion strains, locus YNL183C, strain NPR1, hits give low values 0.864 | S. cerevisiae deletion strains, locus YNL233W, strain BNI4, hits give low values 1 | S. cerevisiae deletion strains, locus YNL250W, strain rad50, hits give low values 0.941 | S. cerevisiae deletion strains, locus YNL271C, strain bni1, hits give low values 0.951 | S. cerevisiae deletion strains, locus YNL298W, strain CLA4, hits give low values 0.929 | S. cerevisiae deletion strains, locus YNL307C, strain MCK1, hits give low values 0.979 | S. cerevisiae deletion strains, locus YNL322C, strain KRE1, hits give low values 0.969 | S. cerevisiae deletion strains, locus YNR052C, strain pop2, hits give low values 0.98 | S. cerevisiae deletion strains, locus YOL006C, strain TOP1, hits give low values 1 | S. cerevisiae deletion strains, locus YOL012C, strain htz1 1.04 | S. cerevisiae deletion strains, locus YOL147C, strain pex11, hits give low values 0.975 | S. cerevisiae deletion strains, locus YOR061W, strain CKA2, hits give low values 0.964 | S. cerevisiae deletion strains, locus YOR069W, strain VPS5, hits give low values 0.966 | S. cerevisiae deletion strains, locus YOR136W, strain idh2, hits give low values 0.977 | S. cerevisiae deletion strains, locus YOR144C, strain elg1, hits give low values 0.972 | S. cerevisiae deletion strains, locus YOR184W, strain ser1, hits give low values 0.98 | S. cerevisiae deletion strains, locus YOR231W, strain MKK1, hits give low values 0.894 | S. cerevisiae deletion strains, locus YOR316C, strain cot1, hits give low values 0.962 | S. cerevisiae deletion strains, locus YPL055C, strain LGE1, hits give low values 0.964 | S. cerevisiae deletion strains, locus YPL241C, strain CIN2, hits give low values 0.976 | S. cerevisiae deletion strains, locus YPL256C, strain CLN2, hits give low values 0.851 | S. cerevisiae deletion strains, locus YPR119W, strain clb2, hits give low values 0.958 | S. cerevisiae deletion strains, locus YPR141C, strain kar3, hits give low values 0.921 | S. cerevisiae deletion strains, locus YPR163C, strain tif3, hits give low values 0.986 | S. cerevisiae deletion strains, locus YPR167C, strain met16, hits give low values 0.975 | S. cerevisiae deletion strains, strain wtn01, hits give low values 0.983 | S. cerevisiae strains, strain wild type, hits give low values 0.973
active: S. cerevisiae deletion strains, locus YKL068W, hits give low values 0.937 | S. cerevisiae deletion strains, locus YKL085W, strain MDH1 (second series), hits give low values 0.919 | S. cerevisiae deletion strains, locus YKL085W, strain MDH1, hits give low values 0.919 | S. cerevisiae deletion strains, locus YLR113W, strain HOG1, hits give low values 0.828
